# Active and inactive are the calls of the source.
# Key:
# [1] = optical density shifts of acrAB sulA E. coli – strain DRC41, OD650, 48 h, E. coli filamentation inducer project, primary screen (AID 1152); details: higher = more signal, called active from +8 up or from −8 down;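 also: E. coli MC1000 strain DRC41 lacking acrAB efflux pump and sulA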
# [2] = probe aLefty1 binding on compound microarray – biochemical, small-molecule microarray, 635/667 nm fluorescence, primary screen (AID 1153); details: higher = more signal;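 also: score merges spot fluorescence with signal-to-noise ratio from the scanned slide images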
# [3] = plasmodial surface anion channel blockers, osmotic lysis – cell-based, P. falciparum Indochina, OD700, 1 h, primary screen (AID 1154); details: P. falciparum Indochina infected RBC osmotic lysis, higher = more signal, called active from +8 up or from −8 down
# [4] = plasmodial surface anion channel blockers, osmotic lysis – cell-based, P. falciparum Indochina, OD700, 2 h, primary screen (AID 1155);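 also: lysis reports solute entry through the parasite surface anion channel PSAC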; details: P. falciparum Indochina infected erythrocytes, higher = more signal, called active from +8 up or from −8 down
# [5] = changes in parasitized red cell lysis, either direction – P. falciparum Indochina, OD700, 3 h, PSAC antagonist project, primary screen (AID 1156); details: P. falciparum-infected erythrocytes, osmotic lysis, higher = more signal, called active from +8 up or from −8 down
# [6] = plasmodial surface anion channel blockers, osmotic lysis – cell-based, P. falciparum Indochina, OD700, 18 h, primary screen (AID 1157); details: P. falciparum Indochina infected erythrocytes, osmotic lysis OD700, 18 h; higher = more signal, called active from +8 up or from −8 down
# [7] = S6 kinase pathway phospho-S6 level changes – cell-based, A549, cytoblot, luminescence, serum-stimulated, primary screen (AID 1158); details: 5 h, higher = more signal;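 also: serum-stimulated A549 lung adenocarcinoma cells; signal is phosphorylated S6 detected by cytoblot immunostaining with HRP secondary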
# [8] = target: NADPH oxidase 2 (Homo sapiens) (UniProt P04839); test: compounds shifting NOX2 Amplex Red fluorescence – cell-based, HEK293-NOX2, PMA-stimulated, NOX inhibitor project, primary screen (AID 1159); details: 45 min, higher = more signal, called active from +8 up or from −8 down; also: test concentration not given here
# [9] = target: NADPH oxidase 4 (Homo sapiens) (UniProt Q9NPH5); test: compounds shifting NOX4 Amplex Red fluorescence – cell-based, HEK293-NOX4, tetracycline-induced, NOX inhibitor project, primary screen (AID 1160); details: HEK293-NOX4, Amplex Red H2O2 fluorescence, 45 min; higher = more signal, called active from +8 up or from −8 down
# [10] = target: NADPH oxidase 5 (Homo sapiens) (UniProt Q96PH1); test: compounds shifting NOX5 Amplex Red fluorescence – cell-based, HEK293-NOX5, NOX inhibitor project, primary screen (AID 1161); details: HEK293-NOX5, ionomycin, 45 min, higher = more signal
# [11] = compound effects on lung adenocarcinoma cell viability – A549, calcein-AM fluorescence, 48 h, basal, profiling panel (AID 1162); details: higher = more signal; also: test concentration not given here
# [12] = compound effects on differentiated 3T3-L1 adipocyte viability – cell-based, 3T3-L1 adipocytes, calcein-AM fluorescence, 48 h, basal, profiling panel (AID 1163); details: 3T3-L1 adipocytes viability, higher = more signal; also: test concentration not given here
# [13] = compound effects on hepatocellular carcinoma cell viability – HepG2, calcein-AM fluorescence, 48 h, basal, profiling panel (AID 1164); details: higher = more signal; also: test concentration not given here
# [14] = compound effects on multiple myeloma cell viability – MM1S, calcein-AM fluorescence, 48 h, basal, profiling panel (AID 1165); details: higher = more signal;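 also: viability of MM1S multiple myeloma cells under basal unstimulated conditions; test concentration not given here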
# [15] = calcein-AM signal in unstimulated myeloma cells – cell-based, calcein-AM fluorescence, 48 h, PK04 Diversity Set, profiling panel (AID 1166); details: RPMI8226 myeloma viability, higher = more signal;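 also: cells grown under basal conditions without added stimulus; test concentration not given here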
# [16] = JC-1 mitochondrial signal, unstimulated HepG2 cells – cell-based, JC-1 fluorescence, 24 h, 100 nL compound, profiling panel (AID 1167); details: HepG2 mitochondrial potential, higher = more signal; also: test concentration not given here
# [17] = JC-1 mitochondrial signal, unstimulated adipocytes – cell-based, JC-1 fluorescence, 3T3-L1 adipocytes, 24 h, 100 nL compound, profiling panel (AID 1168); details: JC-1 mitochondrial fluorescence, higher = more signal, called active from +8 up or from −8 down; also: test concentration not given here
# [18] = JC-1 mitochondrial signal, unstimulated myeloma cells – cell-based, JC-1 fluorescence, RPMI8226, 24 h, 100 nL compound, profiling panel (AID 1169); details: JC-1 mitochondrial potential fluorescence, higher = more signal; also: test concentration not given here
# [19] = JC-1 mitochondrial signal, unstimulated MM1S myeloma – cell-based, JC-1 fluorescence, 24 h, 100 nL compound, profiling panel (AID 1170); details: MM1S mitochondrial potential, higher = more signal; also: test concentration not given here
# [20] = resazurin metabolic signal in A549 cells – cell-based, resazurin fluorescence, 24 h, PK04 Diversity Set, profiling panel (AID 1171); details: A549 viability, higher = more signal, called active from +8 up or from −8 down; also: test concentration not given here
# NADPH oxidase 4 (Homo sapiens), sequence (Q9NPH5 whole entry, looked up): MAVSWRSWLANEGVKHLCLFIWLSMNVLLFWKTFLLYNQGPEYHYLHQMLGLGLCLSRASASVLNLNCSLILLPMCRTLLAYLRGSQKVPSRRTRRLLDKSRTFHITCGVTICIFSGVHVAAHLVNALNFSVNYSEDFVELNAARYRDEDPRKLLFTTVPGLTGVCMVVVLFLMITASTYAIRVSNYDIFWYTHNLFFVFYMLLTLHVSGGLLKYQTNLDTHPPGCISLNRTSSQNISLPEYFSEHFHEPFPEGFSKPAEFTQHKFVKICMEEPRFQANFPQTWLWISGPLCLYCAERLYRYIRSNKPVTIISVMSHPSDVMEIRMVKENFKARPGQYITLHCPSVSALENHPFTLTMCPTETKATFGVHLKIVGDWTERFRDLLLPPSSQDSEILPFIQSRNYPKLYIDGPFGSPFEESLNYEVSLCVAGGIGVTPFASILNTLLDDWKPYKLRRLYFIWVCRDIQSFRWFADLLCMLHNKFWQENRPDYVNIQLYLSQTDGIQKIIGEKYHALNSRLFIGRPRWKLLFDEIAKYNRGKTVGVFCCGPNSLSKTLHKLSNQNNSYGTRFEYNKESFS
# NADPH oxidase 5 (Homo sapiens), sequence (Q96PH1 whole entry, looked up): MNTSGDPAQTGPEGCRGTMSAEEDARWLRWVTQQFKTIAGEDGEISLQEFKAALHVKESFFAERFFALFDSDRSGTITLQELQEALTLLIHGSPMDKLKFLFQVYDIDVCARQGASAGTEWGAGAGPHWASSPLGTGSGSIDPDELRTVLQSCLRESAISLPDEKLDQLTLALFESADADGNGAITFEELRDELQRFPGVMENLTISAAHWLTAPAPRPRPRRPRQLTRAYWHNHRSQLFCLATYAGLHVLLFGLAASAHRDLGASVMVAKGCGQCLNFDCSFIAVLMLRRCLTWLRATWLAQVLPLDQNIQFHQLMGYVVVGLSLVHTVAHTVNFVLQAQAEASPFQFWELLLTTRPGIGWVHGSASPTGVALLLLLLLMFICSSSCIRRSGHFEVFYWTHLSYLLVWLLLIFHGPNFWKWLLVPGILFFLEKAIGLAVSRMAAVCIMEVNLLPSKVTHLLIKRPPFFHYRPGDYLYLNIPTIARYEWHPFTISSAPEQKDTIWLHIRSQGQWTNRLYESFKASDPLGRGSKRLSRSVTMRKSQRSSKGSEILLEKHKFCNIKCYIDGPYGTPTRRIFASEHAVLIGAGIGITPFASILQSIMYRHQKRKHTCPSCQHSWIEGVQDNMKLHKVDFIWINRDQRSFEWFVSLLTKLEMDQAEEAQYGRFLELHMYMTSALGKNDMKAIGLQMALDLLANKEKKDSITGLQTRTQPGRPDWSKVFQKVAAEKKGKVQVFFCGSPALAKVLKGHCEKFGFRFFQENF
# NADPH oxidase 2 (Homo sapiens), sequence (P04839 whole entry, looked up): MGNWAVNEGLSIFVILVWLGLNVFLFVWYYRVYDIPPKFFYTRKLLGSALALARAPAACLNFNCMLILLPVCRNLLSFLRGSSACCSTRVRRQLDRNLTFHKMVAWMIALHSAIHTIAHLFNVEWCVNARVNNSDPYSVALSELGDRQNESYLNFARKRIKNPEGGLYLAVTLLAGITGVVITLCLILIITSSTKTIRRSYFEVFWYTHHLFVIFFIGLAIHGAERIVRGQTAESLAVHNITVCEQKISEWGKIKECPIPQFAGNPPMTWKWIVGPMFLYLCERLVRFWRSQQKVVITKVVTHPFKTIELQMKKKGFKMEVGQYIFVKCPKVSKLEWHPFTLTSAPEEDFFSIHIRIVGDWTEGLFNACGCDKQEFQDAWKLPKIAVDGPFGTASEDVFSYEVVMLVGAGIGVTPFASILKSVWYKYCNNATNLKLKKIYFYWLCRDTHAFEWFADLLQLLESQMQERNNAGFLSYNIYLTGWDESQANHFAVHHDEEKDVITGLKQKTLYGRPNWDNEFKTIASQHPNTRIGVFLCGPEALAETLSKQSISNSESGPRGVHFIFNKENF
Compound,z-score [1],composite z-score [2],z-score [3],z-score [4],z-score [5],z-score [6],z-score [7],z-score [8],z-score [9],z-score [10],z-score [11],z-score [12],z-score [13],z-score [14],z-score [15],z-score [16],z-score [17],z-score [18],z-score [19],z-score [20]
CCOC(=O)C[C@H]1[C@H](OC(=O)c2ccc(C(=O)c3ccccc3)cc2)[C@@H](NC(=O)Cc2ccc(OC)cc2)c2cc(OCCCO)ccc2N1C(=O)c1ccc2ccccc2n1,0.378 (inactive),0.131,3.85 (inactive),1.05 (inactive),-0.392 (inactive),0.604 (inactive),-0.0822,-1.03 (inactive),0.492 (inactive),1.53,1.33,-0.121,0.493,-0.854,-0.614,0.658,2.22 (inactive),-0.234,0.567,-0.383 (inactive)
O=C1O[C@@H](c2ccccc2)[C@@H](c2ccccc2)N2[C@@H](c3ccccc3OCCO)[C@]3(C(=O)Nc4ccccc43)[C@@H](C(=O)O)[C@H]12,-0.749 (inactive),-0.518,0.749 (inactive),0.745 (inactive),-1.6 (inactive),0.761 (inactive),0.128,2.66 (inactive),0.516 (inactive),1.24,-0.796,0.266,0.045,-2.64,0.0803,0.249,-0.742 (inactive),0.649,0.554,0.362 (inactive)
C=CCN1Cc2ccccc2[C@@H]2OC(c3ccc(OCCCO)cc3)=N[C@]2(CCS(=O)(=O)c2ccccc2)C1=O,0.576 (inactive),0.415,27.2 (active),20.3 (active),2.26 (inactive),3.22 (inactive),-0.0454,-1.38 (inactive),0.827 (inactive),0.0284,-0.251,0.771,0.574,-1.12,-0.664,-0.187,-0.303 (inactive),-1.06,-0.181,0.315 (inactive)
COc1cc2c(cc1O)C(c1cccs1)N(Cc1cccc(OC(F)(F)F)c1)CC2 (stereo not given),0.36 (inactive),-0.0999,8.07 (active),0.192 (inactive),0.112 (inactive),-0.751 (inactive),1.09,-4.69 (inactive),-2.74 (inactive),-4.1,-2.79,-0.0814,-2.37,-3.14,-4.49,-2.21,-0.019 (inactive),-0.774,-1.77,-1.98 (inactive)
COC(=O)C(CC#Cc1ccc2c(c1)[C@]1(C(=O)N2)[C@H](c2ccccc2OCCO)N2[C@H](c3ccccc3)[C@H](c3ccccc3)OC(=O)[C@H]2[C@@H]1C(=O)O)C(=O)OC,0.456 (inactive),0.169,4.94 (inactive),0.569 (inactive),-7.69 (inactive),-0.0236 (inactive),-0.13,1.79 (inactive),-0.0833 (inactive),0.036,1.45,0.0879,1.38,-2.37,-2.41,1.11,-0.847 (inactive),-0.214,-0.197,0.917 (inactive)
COc1ccc(NN2C(C(O)c3ccc(N(C)C)cc3)C=CC3C(=O)N(C4CCCCC4)C(=O)C32)cc1 (stereo not given),-0.446 (inactive),0.384,5.03 (inactive),0.589 (inactive),0.193 (inactive),0.484 (inactive),-0.25,-0.759 (inactive),-3.43 (inactive),-2.98,-0.441,-1.13,-0.173,0.0375,-0.136,-0.134,-0.771 (inactive),0.651,-1.63,0.19 (inactive)
O=C(O)[C@H](Cc1ccccc1)n1cc(-c2ccccc2)nn1,-0.695 (inactive),-0.144,-0.256 (inactive),0.216 (inactive),-0.564 (inactive),0.161 (inactive),0.473,-1.58 (inactive),0.283 (inactive),-0.837,-0.757,-0.853,-0.177,0.269,-0.157,-0.601,-0.0821 (inactive),0.666,0.348,-0.143 (inactive)
COc1cc(CO)cc(I)c1O[C@H]1C=C(C(=O)NCCO)C[C@@H](NC[C@@H]2CCCO2)[C@@H]1O,2.35 (inactive),-0.0075,3.81 (inactive),0.585 (inactive),1.4 (inactive),0.303 (inactive),0.687,-0.144 (inactive),0.492 (inactive),-0.0544,1,-0.134,0.7,0.583,0.327,0.65,0.239 (inactive),-0.18,-1.9,0.222 (inactive)
C=C(CCCC)C(=O)CC[C@H](OC(=O)c1cccnc1)c1ccc(OCCO)cc1,-0.646 (inactive),-0.0316,24.3 (active),6.53 (inactive),1.8 (inactive),1.39 (inactive),0.178,-1.12 (inactive),0.000526 (inactive),-2.09,-0.15,0.355,-0.478,-3.34,-3.28,0.697,-0.597 (inactive),-0.658,-1.44,-0.475 (inactive)
NC(=O)NCC#Cc1ccc2c(c1)[C@]1(C(=O)N2)[C@H](C(=O)O)[C@H]2C(=O)O[C@H](c3ccccc3)[C@H](c3ccccc3)N2[C@@H]1c1ccc(O)cc1,-1.29 (inactive),0.642,0.141 (inactive),0.0468 (inactive),-0.357 (inactive),0.27 (inactive),-0.603,1.17 (inactive),-0.399 (inactive),-0.349,0.715,0.407,0.611,-0.944,0.0565,-1.43,-1.56 (inactive),0.123,0.126,1.22 (inactive)
CCOC(=O)C1=CCC(c2ccc(F)cc2)N(S(=O)(=O)c2ccc(C)cc2)C1 (stereo not given),-1 (inactive),-0.147,1.44 (inactive),0.952 (inactive),-0.421 (inactive),0.363 (inactive),-0.566,0.396 (inactive),-0.0222 (inactive),0.315,-1.02,-1.12,-0.444,-0.434,-1.5,-0.717,-1.01 (inactive),0.641,-1.66,-0.0491 (inactive)
CCCC=C(CCC)[C@@H](NC(=O)OCC(C)C)c1ccccc1,-1.93 (inactive),2.47,-0.725 (inactive),-0.732 (inactive),0.455 (inactive),-1.61 (inactive),1.44,-4.11 (inactive),-3.58 (inactive),-2.7,-0.628,0.722,-0.927,-0.0228,-1.71,0.485,-0.594 (inactive),0.0132,-0.558,0.292 (inactive)
O=C1NC(=O)C2C1C=CC(C(O)C=Cc1ccc([N+](=O)[O-])cc1)N2Nc1ccc(Cl)cc1Cl (stereo not given),-2.11 (inactive),0.501,10.1 (active),2.46 (inactive),2.09 (inactive),1.66 (inactive),-1,-0.82 (inactive),-6 (inactive),-1.45,-0.352,-0.122,-0.3,-1.47,-1.4,-0.5,-0.726 (inactive),-1.02,-0.873,-0.428 (inactive)
Cc1ccc([C@H]2C(C(=O)O)=CCN2S(=O)(=O)c2ccc(C)cc2)cc1,-0.813 (inactive),-0.0308,1.48 (inactive),0.495 (inactive),0.164 (inactive),0.291 (inactive),-0.579,0.441 (inactive),-0.84 (inactive),-1.62,-0.261,-0.456,-0.577,-0.458,-0.922,-1.39,-0.521 (inactive),0.284,-0.0534,-0.29 (inactive)
C=CCC(OC(C)=O)[C@@H]1[C@@H](N(Cc2ccc(-c3cccc(C(F)(F)F)c3)o2)C(=O)Cc2ccc(OC)cc2)c2cc(OCCCO)ccc2N1C(=O)c1ccc2ccccc2c1 (stereo not given in full),0.0395 (inactive),0.0191,1.35 (inactive),1.01 (inactive),2.68 (inactive),0.898 (inactive),0.388,-2.68 (inactive),-1.99 (inactive),-1.9,-0.138,1.13,-0.589,0.269,-0.738,2.15,-0.75 (inactive),-0.442,0.675,-0.186 (inactive)
O[C@@H](Cc1ccccc1)[C@@H](/C=C/C1CC1)NCc1cccc(Cl)c1,-1.12 (inactive),-0.0295,1.27 (inactive),1.03 (inactive),0.972 (inactive),0.721 (inactive),0.528,-0.115 (inactive),-0.302 (inactive),-2.08,0.399,-0.15,-1.39,-3.35,-2.71,-0.626,0.713 (inactive),-1.01,-1.7,-0.707 (inactive)
C=C(CCCC)/C(=C/C[C@@H](OC(C)=O)c1ccccc1OCCO)c1cc(C(=O)OC)ccc1OC,0.725 (inactive),-0.239,27.1 (active),11.2 (active),2.14 (inactive),1.71 (inactive),-0.733,1.27 (inactive),0.282 (inactive),-1.36,1.83,0.109,0.741,-2.54,-0.354,1.75,0.478 (inactive),-0.118,0.234,0.873 (inactive)

# From PubChem BioAssay
